KB-V1 cytotox: qHTS assay for MDR1-selective chemotherapeutics: Primary screen using the drug-selected MDR subline cells KB-V1; KB-V1 MDR cells viability, CellTiter-Glo, 72 h; Potency, µM (doses to about 46.1 µM), actives largely listed as cytotoxic; 3.4% of 400,000 active; note: nearly all actives have a fitted effect of over 60% in size
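Compound-treated KB-V1 multidrug-resistant cells, 72 h, 37 degrees C; viability by CellTiter-Glo. Fitted qHTS curves give the values.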
KB-3-1 cytotox: qHTS assay for MDR1-selective chemotherapeutics: Primary screen using the parental adenocarcinoma cell KB-3-1; KB-3-1 viability, CellTiter-Glo ATP luminescence, 72 h; Potency, µM (doses to about 46.1 µM), hits mostly cytotoxic; 1.4% of 400,000 active; note: nearly all actives have a fitted effect of over 60% in size
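Cytotoxicity in the drug-sensitive parental line KB-3-1 was scored as loss of CellTiter-Glo luminescence following 72 h incubation with compound. Values come from curve fitting of normalized concentration-response data.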
DT40 TDP1 CPT: qHTS for Inhibitors of human tyrosyl-DNA phosphodiesterase 1 (TDP1): qHTS in cells in presence of CPT; chicken DT40 Tdp1-/-;hTDP1 cells + 20 nM CPT, ATP luminescence, 48 h; Potency, µM (series often up to 46.2 µM), without a hit: at the highest dose activity change, negative = growth inhibition, actives largely listed as inhibitors; 12% of 420,000 active; note: nearly all actives have a fitted effect of over 55% in size
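Chicken DT40 Tdp1-/- cells complemented with human TDP1, 400 cells/well, exposed to compounds plus 20 nM camptothecin for at least 48 h at 37 C; viability read as ATP content by CellTiter-Glo luminescence.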
DT40 TDP1 no CPT: qHTS for Inhibitors of human tyrosyl-DNA phosphodiesterase 1 (TDP1): qHTS in cells in absence of CPT; DT40 Tdp1-/- hTDP1 cells, no CPT, ATP luminescence, 48 h; Potency, µM (highest dose often 46.2 µM), inactives show at the top dose activity change, negative = growth inhibition, hits mostly inhibitors; 15% of 420,000 active; note: nearly all actives have a fitted effect of over 55% in size
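Growth of hTDP1-complemented DT40 Tdp1-knockout cells is measured by ATP luminescence after at least 48 hr compound exposure at 37 °C, with DMSO substituting for the 20 nM CPT used in the parallel screen.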
HT1080-NT tox: qHTS for induction of synthetic lethality in tumor cells producing 2HG: qHTS for the HT-1080-NT fibrosarcoma cell line; Potency, µM (titrated, usually from 46.1 µM), for inactives: at the top dose activity, negative = less viability, hits mostly cytotoxic; 1.6% of 360,000 active; HT-1080-NT fibrosarcoma viability, CellTiter-Glo ATP luminescence, 48 h;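 note: NT is the 2HG producing partner of a matched IDH1 knockdown line; 0% = DMSO-treated cells and -100% = media-only wells without cells; nearly all actives have a fitted effect of over 55% in size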
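Fibrosarcoma NT cells, 750 per well in 5% FBS RPMI, were exposed to compound for 48 hours. Viability: CellTiter-Glo luminescence.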
HT1080 IDH1KD tx: qHTS for induction of synthetic lethality in tumor cells producing 2HG: qHTS for the HT-1080-IDH1KD cell line; HT-1080 IDH1 knockdown viability, ATP luminescence, 48 h; 2% of 360,000 active; Potency, µM (titrated, usually from 46.1 µM), for the others: top-dose activity, negative = toxicity, most hits filed as cytotoxic; AID 686971, 2013;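 note: 0% = DMSO wells and -100% = cell-free medium wells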
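Viability of IDH1-knockdown HT-1080 fibrosarcoma cells was assessed by CellTiter-Glo after 48 h at 37 °C with titrated compound; concentration-effect curves were classified by fit quality and response size.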
* = called active by the depositor; i = inactive; u = inconclusive; x = no result given; [ ] = dose if it differs, or a comment. This is a sample that favours compounds with a hit; in the whole collection about 19% have one here. Calls come from the whole dose curve; as a rule, active = well fitted curve in the direction sought with a large enough effect; inconclusive = small, poorly fitted or top-dose-only effect, or another doubt; inactive = no such curve, though single readings can be large; an effect the other way counts as inactive or inconclusive. Unless noted, % is set by controls: 0 for no effect and ±100 for the full control effect; potency is the fitted concentration of half-maximal effect.

SMILES	KB-V1 cytotox	KB-3-1 cytotox	DT40 TDP1 CPT	DT40 TDP1 no CPT	HT1080-NT tox	HT1080 IDH1KD tx
Cc1cc(NC(=O)CNCC(c2ccccc2)N(C)C)c([N+](=O)[O-])cc1C (stereo not drawn)	i	i	4.7%	1.1%	-2.8%	-1.1%
F[B-](F)(F)c1cncc2ccccc12	i	i	0.1%	-13.7%	-0.2%	-6.3%
S=C(c1cn(CCOc2ccccc2)c2ccccc12)N1CCCC1	u	u	17.8µM*	20µM*	u	u
NC(=O)C1CCN(C(=O)CCC(=O)c2cccs2)CC1	i	i	9.2%	0.3%	14.0%	18.2%
COc1cc(NS(=O)(=O)c2cn(C)cn2)cc(OC)c1OC	i	i	-7.4%	27.2%	-0.6%	-7.0%
CCOC(=O)/C(C#N)=C1\Nc2ccccc2N=C1N(CC(C)C)CC(C)C	u	i	u	18.4µM*	u	u
COC(=O)c1cccc(C23CC4(C2)[C@H](CN(C)[C@@H]4c2ccccc2)C3c2ccc(C(F)(F)F)cc2)c1 (stereo partly drawn)	i	i	u	u	-16.7%	5.0%
O=C1CN(C(=O)c2ccc(Br)o2)C(c2ccc(F)cc2)c2cc(Cl)ccc2N1 (stereo not drawn)	i	i	16.4µM*	u	u	u
CCN(CC)S(=O)(=O)c1cc(NC(=O)Cc2n[nH]c(=O)c3ccccc23)ccc1C	i	i	u	13µM*	u	u
COc1ccccc1CC(=O)Nc1cc2oc3ccccc3c2cc1OC	i	i	25.9µM*	16.4µM*	u	u
CCCC[C@@H]1CNC(=O)C(=O)N1CCc1cc(C(F)(F)F)cc(C(F)(F)F)c1	u	i	-29.0%	u	3.7%	0.5%
Cc1cc(N2CCN(C)CC2)nc2ccc(NC(=S)N3CCN(c4ccc(Cl)cc4)CC3)cc12	i	i	9.2µM*	u	u	u
Cc1ccn2c(=O)cc(CSc3nnc(NC(=O)c4ccccc4Cl)s3)nc2c1	x	x	-1.2%	u	x	x
CSCCC(C(=O)NC(C)(C)C)n1c(-c2ccc3c(c2)OCO3)nc2ccccc21 (stereo not drawn)	u	i	23.1µM*	20.6µM*	5.0%	3.6%
O=C(O)c1cc(-c2ccc(Cl)c(Cl)c2)n(-c2ccccc2)n1	i	i	0.9%	-16.6%	5.1%	-3.3%
Clc1ccc(/C=C/c2ccnc3ccccc23)c(Cl)c1	i	u	5.62µM*	3.55µM*	x	x
Cc1cc(C)cc(OCc2ccc(C(=O)N3N=C(C(F)F)CC3(O)C(F)F)o2)c1 (stereo not drawn)	u	i	u	u	-8.8%	-10.4%
CCc1nc(Nc2ccc(OC)cc2OC)c2oc3ccccc3c2n1	i	i	7.31µM*	20.6µM*	u	14.6µM*
Cc1cccc(Cn2c(CNS(=O)(=O)c3ccc(C(C)C)cc3)nc3cccnc32)c1	x	x	u	14.6µM*	x	x
Cc1ccc(S(=O)(=O)CCC(=O)NCCc2ccccc2)cc1	i	i	-6.6%	-13.9%	-2.5%	-4.6%
O=C(Cc1cccs1)N(Cc1cccs1)C1(C(=O)NC2CCCC2)CCCCC1	8.2µM*	u	8.2µM*	6.51µM*	4.3%	2.3%
COc1ccc(C)cc1NS(=O)(=O)c1ccc2c(c1)CCCN2C(C)=O	i	i	u	u	x	x
CCc1ccc(/C=C/C(=O)c2ccc(S(=O)(=O)N(C)C)cc2)cc1	20.6µM*	i	u	u	8.5%	-0.2%
c1ccc(NN=C(c2ccccc2)c2cccs2)cc1	i	i	-6.7%	20.6µM*	-0.8%	-20.1%
OC(CNCCC(c1ccccc1)c1ccccc1)COc1ccccc1 (stereo not drawn)	u	i	13µM*	13µM*	u	23.1µM*
SMILES	KB-V1 cytotox	KB-3-1 cytotox	DT40 TDP1 CPT	DT40 TDP1 no CPT	HT1080-NT tox	HT1080 IDH1KD tx
C/C(=N\NC(=O)c1nnn(-c2nonc2N)c1CSc1ccccc1)c1ccc2c(c1)OCO2	i	i	5.5%	1.2%	2.1%	-1.1%
C[C@H](CO)N1C[C@H](C)[C@@H](CN(C)S(=O)(=O)c2cccs2)Oc2c(NC(=O)C3CC3)cccc2C1=O	i	i	7.8%	8.9%	4.8%	2.6%
COCCNC(=O)/C(C#N)=C/c1c(N2CCCCCC2)nc2c(C)cccn2c1=O	i	i	u	14.6µM*	9.3%	-7.8%
COc1ccccc1N(CC1CO1)S(=O)(=O)c1ccccc1 (stereo not drawn)	i	i	u	u	-11.8%	-16.2%
O=S(=O)(c1ccc(Cl)c(C(F)(F)F)c1)N1CCN(CC(O)COCC2CCCO2)CC1 (stereo not drawn)	i	i	20.6µM*	18.4µM*	-16.2%	-4.9%
O=C(CCCOc1ccccc1)Nc1ccc2c(c1)OCCO2	i	i	15.5%	-14.2%	0.0%	-2.4%
CCOC(=O)/C=c1\s/c(=C\c2ccc(C#N)cc2)c(=O)n1CC(=O)NCc1ccco1	i	i	17.9%	-12.5%	7.4%	5.2%
CC(=O)Nc1ccc2c(c1)N(C(=O)CN(C)C)c1ccccc1CC2	i	i	-8.4%	-7.9%	8.2%	25.2%
Cc1cccc(C)c1NC(=O)COC(=O)c1cccc2c1C(=O)c1ccccc1C2=O	u	i	11.6µM*	8.2µM*	-3.7%	-6.5%
Cn1c(=O)c2c(nc(N3CCC(C(N)=O)CC3)n2CCSc2nc3ccccc3s2)n(C)c1=O	i	i	u	u	-0.3%	10.0%
O=C(CC(=O)c1ccccc1O)c1ccc(F)cc1	u	u	10.3µM*	11.6µM*	u	u
